Most compounds without a hit are left out; they make up all but 4.1% or so of the library.
aSyn 5UTR inh = MLPCN primary screen, SNCA 5' untranslated region; AID 1813; 300,000 compounds, 0.82% hits; alpha-synuclein 5'UTR reporter, inhibitor activity; inhibition, % (tested at 7.5 µM); in the data active means inhibition above about 60%; inconclusive means no clear call, values can overlap the other calls;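 further: H4 neuroglioblastoma cells stably carrying SNCA 5'UTR luciferase fusion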
Mdm2 MdmX PPI = inhibitors of human Mdm2/MdmX interaction | SaOS-2 split-luciferase Mdm2/MdmX complementation, luminescence | inhibition, % at 8 µM | 330,000 compounds, 3% hits | AID 485346;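 active means inhibition of at least 50% at 8 µM in the primary screen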
Target sequence (O15151 whole entry, looked up): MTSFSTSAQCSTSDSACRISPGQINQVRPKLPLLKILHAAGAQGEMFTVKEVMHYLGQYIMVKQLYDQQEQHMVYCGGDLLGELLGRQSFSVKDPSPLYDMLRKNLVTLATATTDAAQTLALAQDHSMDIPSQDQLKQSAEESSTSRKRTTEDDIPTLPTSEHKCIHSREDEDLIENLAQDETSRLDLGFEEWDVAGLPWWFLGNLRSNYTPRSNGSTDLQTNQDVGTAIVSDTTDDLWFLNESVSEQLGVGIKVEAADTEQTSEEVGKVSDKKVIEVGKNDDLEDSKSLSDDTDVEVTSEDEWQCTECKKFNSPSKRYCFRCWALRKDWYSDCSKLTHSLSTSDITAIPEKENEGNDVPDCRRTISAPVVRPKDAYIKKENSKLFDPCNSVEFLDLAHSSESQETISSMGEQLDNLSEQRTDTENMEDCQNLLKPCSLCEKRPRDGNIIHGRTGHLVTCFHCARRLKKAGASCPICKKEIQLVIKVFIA
Target sequence (Q00987 whole entry, looked up): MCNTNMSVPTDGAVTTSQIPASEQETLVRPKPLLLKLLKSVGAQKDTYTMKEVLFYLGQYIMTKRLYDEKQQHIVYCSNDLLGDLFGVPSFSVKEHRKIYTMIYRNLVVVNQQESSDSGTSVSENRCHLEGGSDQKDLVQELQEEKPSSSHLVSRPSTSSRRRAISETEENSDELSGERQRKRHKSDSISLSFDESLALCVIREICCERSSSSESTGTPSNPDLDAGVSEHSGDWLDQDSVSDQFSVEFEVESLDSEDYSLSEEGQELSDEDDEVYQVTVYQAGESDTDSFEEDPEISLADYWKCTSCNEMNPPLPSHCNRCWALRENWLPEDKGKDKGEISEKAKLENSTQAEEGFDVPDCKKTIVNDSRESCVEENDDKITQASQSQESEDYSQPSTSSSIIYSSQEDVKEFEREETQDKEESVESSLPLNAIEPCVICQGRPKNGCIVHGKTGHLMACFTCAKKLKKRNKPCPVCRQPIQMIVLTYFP
Gli-Sufu block = blocks Gli-Sufu signaling in a luciferase reporter; 340,000 compounds, 0.74% hits; AID 588413; inhibition, % at 5 µM; Sufu-KO-LIGHT fibroblasts, Gli luciferase reporter luminescence;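 active means inhibition above about 55%, limit read from the data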
697 NFkB inh = lowers PMA/ionomycin-induced NF-kB signal in 697 B cells | inhibition, % at 4 µM | 697 B-cell NF-kB luciferase reporter, 16 h | AID 435022 | 330,000 compounds, 0.33% hits; in the data active means inhibition above about 35%
KLF5 inhibitor = kruppel-like factor 5 inhibition | DLD-1 KLF5 promoter-luciferase reporter, luminescence | inhibition, % at 5 µM | 290,000 compounds, 0.23% hits | AID 1700;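 active means inhibition above a per-plate limit of that plate's mean compound inhibition plus 3 SD, cut at about 60% in these data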;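 further: higher means less KLF5 promoter-driven luciferase light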
Jurkat NFkB inh = inhibitors of the PMA/ionomycin-induced NF-kB reporter in Jurkat cells | PMA/ionomycin-induced NF-kB luciferase reporter, luminescence | inhibition, % at 4 µM | 330,000 compounds, 0.53% hits | AID 435003; in the data active means inhibition above about 50%
Jurkat NFkB conf = inhibitors of the PMA/ionomycin-induced NF-kB reporter in Jurkat cells, retest; AID 435020; shares compounds with Jurkat NFkB inh; inhibition, % at 4 µM; Jurkat NF-kB luciferase, 16 h; 2,700 compounds, 27% hits;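 active means inhibition reaching about 45% at 4 µM in either replicate, limit read from the data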
697 NFkB conf = inhibitors of the PMA/ionomycin-induced NF-kB reporter in 697 B cells, retest; shares compounds with 697 NFkB inh; 697 B-cell NF-kB luciferase, 16 h; inhibition, % at 4 µM; 2,000 compounds, 35% hits; AID 449746; in the data active means inhibition mostly above about 28%, no sharp cut-off; inactive means mostly below about 22%
Mdm2 MdmX conf = confirmation of human Mdm2/MdmX interaction inhibitors; shares compounds with Mdm2 MdmX PPI; Mdm2-MdmX binding, luminescent assay; inhibition, % at 8 µM; 10,000 compounds, 55% hits; AID 489028; in the data active means inhibition above about 40%
FLuc counter = inhibits full-length luciferase, flagging false Mdm2/MdmX hits; shares compounds with Mdm2 MdmX PPI; SaOS-2 full-length luciferase counterscreen, luminescence; inhibition, % at 8 µM; 6,200 compounds, 77% hits; AID 504607;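 active means mean inhibition at 8 µM reaching about 37%, which flags the compound as non-specific, limit read from the data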;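 further: p53-null SaOS-2 cells with luciferase driven by a doxycycline-inducible promoter; compound on cells about two nights before reading with doxycycline added after day one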
Gli-Sufu confirm = Gli-SUFU antagonism confirmation, single concentration; shares compounds with Gli-Sufu block; 2,500 compounds, 40% hits; inhibition, % at 5 µM; Sufu-KO-LIGHT cells, Gli luciferase reporter, luminescence;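 active means mean inhibition at 5 µM reaching about 45%, limit read from the data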
Gli cytotox = cytotoxicity counter-screen for Gli-SUFU antagonists. Sufu-KO-LIGHT cells cytotoxicity, ATP luminescence. cytotoxicity, % at 5 µM. AID 651994. shares compounds with Gli-Sufu block. 2,500 compounds, 32% hits;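 active means mean cytotoxicity at 5 µM above about 25%, limit read from the data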;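 further: cells exposed to compound overnight for roughly 16 to 18 hours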
Wnt3a counter = inhibits Wnt3a reporter, counter-screen for Gli-SUFU antagonists; 2,500 compounds, 20% hits; Wnt-LIGHT cells, Wnt3a-driven luciferase reporter, luminescence; shares compounds with Gli-Sufu block; AID 651995; inhibition, % at 6.25 µM;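 active means mean inhibition above about 25%, limit read from the data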
Hits are given with their value.

What do the screens show for `COC(=O)CSc1nc(-c2cccs2)ccc1C#N`?
aSyn 5UTR inh: inactive; Mdm2 MdmX PPI: inactive; Gli-Sufu block: inactive; 697 NFkB inh: inactive; KLF5 inhibitor: inactive; Jurkat NFkB inh: inactive; Jurkat NFkB conf: inactive

Results for CN(C)CCCNS(=O)(=O)c1ccc(N2CCN(Cc3ccc4c(c3)OCO4)CC2)c([N+](=O)[O-])c1 ?
aSyn 5UTR inh: inactive; Mdm2 MdmX PPI: inactive; Gli-Sufu block: inactive; 697 NFkB inh: inactive; KLF5 inhibitor: inactive; Jurkat NFkB inh: 62.4; Jurkat NFkB conf: inactive; Gli-Sufu confirm: inactive; Gli cytotox: inactive; Wnt3a counter: inactive

What do the screens show for `O=c1oc(C2(O)CCCCC2)cc2ccc(-c3ccc4[nH]ccc4c3)cc12`?
Mdm2 MdmX PPI: 81.5; Gli-Sufu block: inactive; 697 NFkB inh: inactive; Jurkat NFkB inh: inactive; Jurkat NFkB conf: inactive; 697 NFkB conf: inactive; Mdm2 MdmX conf: 61.0; FLuc counter: 41.2

How did COc1cc(OC)c2c(-c3cccc(-c4ccc(OC)c(F)c4)c3)cc(=O)oc2c1 do in these assays?
Mdm2 MdmX PPI: 67.6; Gli-Sufu block: 59.9; 697 NFkB inh: inactive; 697 NFkB conf: inactive; Mdm2 MdmX conf: 48.9; FLuc counter: 104.3; Gli-Sufu confirm: 58.8; Gli cytotox: 59.7; Wnt3a counter: inactive

How did O=c1c([N+](=O)[O-])c(N2CCCCCC2)c2ccccc2n1-c1ccccc1 do in these assays?
aSyn 5UTR inh: inactive; Mdm2 MdmX PPI: inactive; Gli-Sufu block: inactive; 697 NFkB inh: inactive; KLF5 inhibitor: inactive; Jurkat NFkB inh: inactive

Results for COc1ccc(C(=O)NC(=O)NC2(C(Cl)(Cl)Cl)OCCO2)cc1 ?
aSyn 5UTR inh: inactive; Mdm2 MdmX PPI: inactive; Gli-Sufu block: inactive; 697 NFkB inh: inactive; KLF5 inhibitor: inactive; Jurkat NFkB inh: inactive; Jurkat NFkB conf: inactive; 697 NFkB conf: inactive

How did Cc1ccc(C(C)C)c(OCc2ccc(C(=O)N/N=C/c3ccc(O)c(O)c3)cc2)c1 do in these assays?
aSyn 5UTR inh: inactive; Mdm2 MdmX PPI: 53.4; Gli-Sufu block: 67.2; 697 NFkB inh: inactive; KLF5 inhibitor: inactive; Jurkat NFkB inh: inactive; 697 NFkB conf: inactive; Mdm2 MdmX conf: inactive; Gli-Sufu confirm: 49.4; Gli cytotox: 28.9; Wnt3a counter: 92.7

What do the screens show for `N=c1c2c(n(Cc3ccc(Br)cc3)c3c1CCC3)CCCC2`?
aSyn 5UTR inh: inconclusive; Mdm2 MdmX PPI: inactive; Gli-Sufu block: 88.2; 697 NFkB inh: 52.0; KLF5 inhibitor: inactive; Jurkat NFkB inh: 53.4; Jurkat NFkB conf: inactive; 697 NFkB conf: 32.0; Gli-Sufu confirm: 88.9; Gli cytotox: 37.8; Wnt3a counter: 54.2

How did COc1cc(SC)ccc1C(=O)Nc1ncc(Cl)cc1Cl do in these assays?
aSyn 5UTR inh: inactive; Mdm2 MdmX PPI: inactive; Gli-Sufu block: inactive; 697 NFkB inh: inactive; KLF5 inhibitor: inactive; Jurkat NFkB inh: inactive

How did Cc1ccc(NC(=O)c2noc3c2CCCCC3)cc1C do in these assays?
aSyn 5UTR inh: inactive; Mdm2 MdmX PPI: inactive; Gli-Sufu block: inactive; 697 NFkB inh: inactive; KLF5 inhibitor: inactive; Jurkat NFkB inh: inactive; Jurkat NFkB conf: inactive; 697 NFkB conf: inactive

How did CC(C)(C)c1ccc(C(=O)NCCOc2ccccc2)cc1 do in these assays?
aSyn 5UTR inh: inactive; Mdm2 MdmX PPI: inactive; Gli-Sufu block: inactive; 697 NFkB inh: inactive; KLF5 inhibitor: inactive; Jurkat NFkB inh: inactive; 697 NFkB conf: inactive

Results for Cc1c(-c2nc(-c3ccc(C(C)(C)C)cc3)no2)n(C)oc1=O ?
aSyn 5UTR inh: inactive; Mdm2 MdmX PPI: inactive; Gli-Sufu block: inactive; 697 NFkB inh: inactive; KLF5 inhibitor: inactive; Jurkat NFkB inh: 60; Jurkat NFkB conf: inactive; 697 NFkB conf: inactive

How did Cc1cc(C)c2c(N)c(C(=O)Nc3ccc(C)c(C)c3)sc2n1 do in these assays?
aSyn 5UTR inh: inactive; Mdm2 MdmX PPI: inactive; Gli-Sufu block: inactive; 697 NFkB inh: inactive; KLF5 inhibitor: inactive; Jurkat NFkB inh: inactive; Jurkat NFkB conf: inactive; 697 NFkB conf: inactive

What do the screens show for `O=C(Nc1ccc2ccccc2c1)c1ccc(Cl)cc1`?
aSyn 5UTR inh: inactive; Mdm2 MdmX PPI: inactive; Gli-Sufu block: inactive; 697 NFkB inh: inactive; KLF5 inhibitor: inactive; Jurkat NFkB inh: inactive; Jurkat NFkB conf: inactive; 697 NFkB conf: inactive

Results for OCCCNc1c2ccccc2nc2ccccc12 ?
aSyn 5UTR inh: inactive; Mdm2 MdmX PPI: 79.1; Gli-Sufu block: inactive; 697 NFkB inh: inactive; KLF5 inhibitor: inactive; Jurkat NFkB inh: 84.0; Jurkat NFkB conf: inactive; Mdm2 MdmX conf: 81.9; FLuc counter: 43.9

Results for Cc1ccoc1C(=O)Nc1ccc2ccccc2c1 ?
aSyn 5UTR inh: inactive; Mdm2 MdmX PPI: inactive; Gli-Sufu block: inactive; 697 NFkB inh: inactive; KLF5 inhibitor: inactive; Jurkat NFkB inh: inactive; Jurkat NFkB conf: inactive; 697 NFkB conf: inactive

What do the screens show for `CC(Oc1ccc(Br)cc1Br)C(=O)Nc1cccnc1Cl` (stereo not given)?
Mdm2 MdmX PPI: inactive; Gli-Sufu block: inactive; 697 NFkB inh: inactive; KLF5 inhibitor: inactive; Jurkat NFkB inh: inactive; Gli-Sufu confirm: inactive; Gli cytotox: inactive; Wnt3a counter: inactive

Results for COC(=O)CSc1nc2cc3c(cc2cc1C#N)OCO3 ?
aSyn 5UTR inh: inactive; Mdm2 MdmX PPI: inactive; Gli-Sufu block: inactive; 697 NFkB inh: inactive; KLF5 inhibitor: inactive; Jurkat NFkB inh: inactive; Jurkat NFkB conf: inactive

How did CC(C)(C)c1nnc(N/N=C/c2ccccc2O)n(N)c1=O do in these assays?
aSyn 5UTR inh: 110.0; Mdm2 MdmX PPI: 58.6; Gli-Sufu block: 61.4; 697 NFkB inh: inactive; KLF5 inhibitor: inactive; Jurkat NFkB inh: 56.4; Jurkat NFkB conf: 73.1; Mdm2 MdmX conf: 82.1; FLuc counter: inactive; Gli-Sufu confirm: 71.0; Gli cytotox: 51.1; Wnt3a counter: 55.0

Results for CC(C)n1c(CN(C)Cc2ccccc2)nc2c1c(=O)n(C)c(=O)n2C ?
aSyn 5UTR inh: 64.3; Mdm2 MdmX PPI: inactive; Gli-Sufu block: 69.7; 697 NFkB inh: inactive; KLF5 inhibitor: inactive; Jurkat NFkB inh: 57.3; Jurkat NFkB conf: 53.1; Gli-Sufu confirm: 78.3; Gli cytotox: inactive; Wnt3a counter: 47.8

How did CCn1c(/C=C/Nc2ccccc2)[n+](CC)c2cc(Cl)c(Cl)cc21 do in these assays?
aSyn 5UTR inh: inactive; Mdm2 MdmX PPI: 97.5; Gli-Sufu block: 66.1; 697 NFkB inh: inactive; KLF5 inhibitor: inactive; Jurkat NFkB inh: 70.5; Jurkat NFkB conf: inactive; Mdm2 MdmX conf: inactive; Gli-Sufu confirm: 60.7; Gli cytotox: inactive; Wnt3a counter: inactive
